From PubChem BioAssay (NCI)
About 83,000 compounds went through this panel and 20% of them were active in at least one assay; those are over-represented in the sample as a whole.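 Single-dose data. Exposure time 48 hours. Values below 10 considered active.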 Activity calls are given as the source filed them.

Test system: HL-60(TB) leukemia
Experiment: NCI-60 one-dose screen, 48 h (100 = growth as untreated, 0 = no growth, -100 = all killed)
Conditions: 10 µM unless noted

Compound	growth
COc1ccc(C2=NN(C(C)=O)C(c3ccc(Oc4ccnc5cc(Cl)ccc45)c(OC)c3)C2)cc1 (stereo not given)	78.4% (inactive)
N#Cc1c(N)sc(=S)c2c1CCCC2	97.6% (inactive)
O=C1NC(=Nc2ccc(O)cc2)S/C1=C\c1cccs1	-4.12% (active)
Cn1c(N2NC(=O)C(N=Nc3ccc(S(N)(=O)=O)cc3)C2=O)nc(-c2ccco2)c(C#N)c1=O (stereo not given)	-41.4% (active)
CC(C)CN(C(=O)c1ccc(Cl)cc1)c1c(N)n(CC(C)C)c(=O)[nH]c1=O	90.8% (inactive)
COc1cc(C2=Nc3c/c(=C\c4c(O)[nH]c5ccc(Cl)cc45)ccc3=N2)cc(OC)c1OC	11.8% (inactive)
CSc1ccc2c3c(n(C[C@H](O)CO)c(=O)c2c1)-c1ccccc1C3=O	-12.2% (active)
O=c1cc(-c2ccccc2)[nH]c2c1CCCC2	19.1% (inactive)
COc1ccc(Cl)cc1NC(=O)c1cc2c([nH]1)-c1nc(NC(=O)C(C)C)sc1CC2	90.9% (inactive)
c1ccc(CCNc2ncnc3[nH]ncc23)cc1	79.6% (inactive)
N=c1nc(N)ncn1-c1ccccc1	110% (inactive)
COc1ccc(S(=O)(=O)c2ccc(C(N)=O)cc2)cc1NC(=O)c1[nH]c(C)c2c1CCCCC2=O	4.2% (active)
COc1cnc2c(c1)C(=O)c1c-2n(CCCCl)c(=O)c2ccncc12	15.8% (inactive)
Cc1ccc(-c2cc3nc(C(Cl)Cl)nc(-c4ccccc4C)n3n2)cc1	78.4% (inactive)
CCCCCC(CCC)COC(=O)c1ccc(OC)cc1 (stereo not given)	90.5% (inactive)
